Screens: PubChem BioAssay, National Center for Advancing Translational Sciences (NCATS)
This is a sample that favours compounds with a hit; in the whole collection about 9.4% have one here.
NPC1 promoter act – activates the NPC1 promoter; Huh7 NPC1 promoter luciferase reporter, 24 h; Potency, µM (series often up to 9.22 µM), without a hit: top-dose activation, hits mostly activators; hit rate 2.4% among 320,000; also: % of control where 0% means no effect; nearly all actives have a fitted effect of over 60% in size
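Luminescence from an NPC1 promoter-driven luciferase reporter in stably transfected Huh7 cells was measured after 24 h compound treatment at 37 °C, followed by 10 min ambient incubation with luciferase detection reagent.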
SMN2 splice enh – enhancers of SMN2 splice variant expression. HEK293 SMN2-luciferase splicing reporter, luminescence, 30-36 h. Potency, µM (highest dose often 46.1 µM), inactives show at the top dose activity change, positive = activation, actives largely listed as activators. hit rate 2.8% among 210,000. AID 1458; also: % of control where 0% means no effect; nearly all actives have a fitted effect of over 55% in size
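HEK293 cells carry an SMN2 minigene-luciferase reporter in which exon 7 inclusion puts luciferase in frame. Cells were seeded at 2000 cells/well, attached for 10-12 hours, then exposed to compounds for 30-36 hours at 37C before ONE-Glo luminescence.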
ELG1 DNA repair – ELG1-dependent DNA repair inhibition. HEK293T ELG1-luciferase reporter, luminescence, 16 h; DNA damage induced by 5-fluorouridine. Potency, µM (series often up to 46.1 µM), inactives show at the highest dose activity change, negative = inhibition, hits mostly inhibitors. hit rate 2.3% among 330,000; also: % is scaled to controls: 0 for no effect and ±100 for the full control effect; nearly all actives have a fitted effect of over 55% in size
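Quantitative HTS, concentration-response format. 2,000 cells/well co-treated with 5-fluorouridine and compound, 16 hr in 5% CO2 at 37 °C; ONE-Glo luminescence read after 30 min.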
ELG1 genotox – genotoxicity induction in ELG1-luciferase HEK293T cells; HEK293T ELG1-luciferase reporter, luminescence, 16 h; Potency, µM (top dose mostly 46 µM), without a hit: at the highest dose activity change, positive = activation, usual class: activators; hit rate 1.3% among 330,000; AID 504466; also: % of control where 0% means no effect; nearly all actives have a fitted effect of over 60% in size
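HEK293T cells expressing luciferase-tagged ELG1 were treated with compound or DMSO for 16 hr at 37°C. Luciferase activity was then read after 30 min with ONE-Glo at room temperature; rising signal flags genetic stress.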
Rab9 prom act – activators of Rab9 promoter; Potency, µM (top dose mostly 9.22 µM), inactives show at the top dose activation, negative = inhibition, most hits filed as activators; AID 485297; Huh7 Rab9 promoter-luciferase reporter, luminescence, 24 h; hit rate 2.8% among 320,000; also: % of control where 0% means no effect; nearly all actives have a fitted effect of over 60% in size
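Luminescence read-out: Huh7 cells stably expressing Rab9-luciferase, treated 24 h with compound at 37 °C, then lysed with luciferase reagent for 10 min at ambient before reading.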
FLuc modulator – counter-screen for miR-21 project: firefly luciferase inhibitors or activators | Potency, µM (doses to about 57.5 µM), inactives show at the top dose activity change, negative = inhibition, actives largely listed as inhibitors | AID 588342 | purified FLuc, Km substrates, luminescence inhibition | hit rate 6.9% among 360,000;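 also: plate controls were vehicle for no effect and reference inhibitor for full effect; nearly all actives have a fitted effect of over 55% in size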
Target sequence (P08659 whole entry, looked up): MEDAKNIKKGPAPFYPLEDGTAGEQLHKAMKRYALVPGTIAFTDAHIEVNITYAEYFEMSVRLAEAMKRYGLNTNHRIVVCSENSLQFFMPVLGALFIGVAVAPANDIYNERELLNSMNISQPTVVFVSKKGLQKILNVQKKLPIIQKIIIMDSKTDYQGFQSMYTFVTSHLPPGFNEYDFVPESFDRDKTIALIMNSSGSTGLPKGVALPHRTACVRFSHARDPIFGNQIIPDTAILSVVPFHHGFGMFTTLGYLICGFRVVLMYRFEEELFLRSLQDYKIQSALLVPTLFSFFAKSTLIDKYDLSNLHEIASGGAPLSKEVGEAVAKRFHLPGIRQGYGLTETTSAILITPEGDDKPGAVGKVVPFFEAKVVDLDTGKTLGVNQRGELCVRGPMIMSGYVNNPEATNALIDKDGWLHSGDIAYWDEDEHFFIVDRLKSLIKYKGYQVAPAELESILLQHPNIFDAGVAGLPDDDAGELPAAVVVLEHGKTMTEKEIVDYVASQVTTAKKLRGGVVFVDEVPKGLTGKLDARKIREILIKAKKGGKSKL
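Purified P. pyralis luciferase (10nM final) with 10uM D-luciferin and 10uM ATP (Km levels) in 50mM Tris acetate pH 7.5, 10mM Mg acetate, 0.01% Tween-20, 0.05% BSA; qHTS 6-point titration, ~60 µM downward; luminescence read.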
* = called active by the depositor; ? = inconclusive; · = not tested or not shown. Calls follow the shape of the dose curve; as a rule, active = well fitted curve in the direction sought with a large enough effect; inconclusive = small, poorly fitted or top-dose-only effect, or another doubt; inactive = no such curve, though single readings can be large; an effect the other way counts as inactive or inconclusive. Potency is read from the fitted curve at half-maximal effect.

SMILES	NPC1 promoter act	SMN2 splice enh	ELG1 DNA repair	ELG1 genotox	Rab9 prom act	FLuc modulator
COc1ccc(C(=O)O)cc1S(=O)(=O)Nc1cccc(C(F)(F)F)c1	-2.2%	8.5%	2.6%	-1.2%	-6.4%	0.5%
CCOc1ccccc1N1CC(c2nc3ccccc3n2CCOc2ccccc2OC)CC1=O (centres undefined)	·	2.3%	·	·	·	-10.9%
CC(=O)c1c(C)[nH]c(C(=O)OCC(=O)Nc2nnc(-c3ccccc3)o2)c1C	-3.4%	·	?	-1.9%	-6.8%	21.3µM*
CCOC(=O)CNc1ccc(C(=O)OCC)cc1[N+](=O)[O-]	-1.7%	8.0%	5.4%	4.0%	1.5%	-12.8%
O=[N+]([O-])c1cccc(COc2ncnc3cc([N+](=O)[O-])ccc23)c1	-0.1%	·	10.3µM*	-7.0%	1.4%	-0.9%
COc1ccc(CCNC(=O)c2cc(-c3ccccc3)on2)cc1OC	1.1%	-10.8%	9.1%	5.1%	13.0%	-0.4%
COc1ccc(NC(=O)Nc2ccc3c(c2)CCC3)cc1	?	·	?	20.6µM*	?	-13.2%
Cc1ccc(C)n1-c1nnc(N2CCCC(C(=O)NCc3ccc(F)cc3)C2)s1 (centres undefined)	·	1.3%	·	·	·	-7.4%
COc1ccc(OC(=O)c2cn(-c3cccc(OC)c3)c(=O)c3ccccc23)cc1	·	·	·	·	·	-0.7%
N/C(=N\OC(=O)C1CCCCC1)c1cccc(Br)c1	16.2%	·	21.8%	2.6%	15.2%	?
Cc1ccc(S(=O)(=O)N2CCCC2C(=O)NC2=NCCS2)cc1 (centres undefined)	-4.2%	-9.6%	2.8%	2.9%	1.0%	0.7%
CCOc1ccc(CCNC(=O)CCc2c(C)nc3c4c(C)cc(C)nc4nn3c2C)cc1	·	13.9%	·	·	·	-4.6%
COc1ccccc1CNC(=O)CCCC(=O)n1ncc2cc(C)ccc21	-0.3%	·	12.0%	4.9%	-4.3%	2.0%
Cc1cccc(-c2ccc3ncnc(NCc4cccc(F)c4)c3c2)c1	-3.0%	·	·	·	-4.5%	-27.4%
Cn1c(SCc2ccccc2F)nnc1-c1cnccn1	?	·	?	?	3.16µM*	?
Cc1ccc(-c2cn3c(n2)sc2cc(C(=O)NC4CCCCCC4)ccc23)c(C)c1	·	·	·	·	·	-0.8%
CC(NC(=O)c1cc(COc2cccc(C(F)(F)F)c2)on1)c1nccs1 (centres undefined)	?	·	?	?	2.82µM*	15.1µM*
CC(=O)n1cc(N(C(=O)CCl)c2ccc([N+](=O)[O-])cc2)c2ccccc21	-38.8%	·	23.1µM*	-25.9%	-52.8%	4.3%
COc1ccccc1-n1c(C)cc(/C=C2/C(=N)N3C(=NC2=O)SN=C3S(C)(=O)=O)c1C	?	-13.5%	?	?	?	0.675µM*
CCc1ccc(-n2nnc(-c3nc(-c4ccc(C)cc4)no3)c2N)cc1	·	·	·	·	·	-8.9%
O=C(NC(=S)Nc1ccc2c(c1)OCO2)c1ccccc1	1.41µM*	20µM*	?	?	1.58µM*	3.79µM*
Nc1nc(CSc2nnnn2-c2ccccc2)nc(N2CCCc3ccccc32)n1	-0.8%	-18.3%	16.4µM*	-6.3%	-1.3%	-5.6%
Cc1ccccc1Nc1c(-c2ccncc2)nc2ccc(Br)cn12	-0.3%	12.6µM*	-10.6%	-5.4%	1.9%	2.6%
CCOC(=O)Cc1c(C)nc2c(-c3ccccc3)c(-c3ccccc3)[nH]n2c1=O	2.2%	4.47µM*	-0.2%	-3.8%	0.3%	-11.8%
CCOC(=O)C1CCN(C(=O)Cn2nc(CC)n3c(cc4occc43)c2=O)CC1	·	-1.3%	·	·	·	-2.8%
COc1ccc2[nH]cc(CCNC(=O)CCC3CCCCC3)c2c1	0.7%	·	-9.7%	-4.3%	-1.7%	-3.1%
Cc1ccc(-c2cn3c(n2)sc2cc(C(=O)N4CCCCC4)ccc23)cc1	·	·	·	·	·	-10.3%
O=C(/C=C/c1ccc([N+](=O)[O-])cc1)NCCc1ccccc1	-0.6%	5.0%	7.7%	2.4%	-0.2%	3.9%
COc1ccc(OC)c(NC(=O)C2CCCN(S(=O)(=O)c3ccc(-n4cnnn4)cc3)C2)c1 (centres undefined)	-3.4%	·	25.9µM*	-19.0%	-1.6%	-0.8%
